Reference: PubChem BioAssay (NCATS)
Unmarked numbers belong to inactive results. Records with an inconclusive call do not appear. A call without a number means that no potency is given here. Calls of active or inactive are those of the source. Calls follow the shape of the dose curve; as a rule, active = well fitted curve in the direction sought with a large enough effect; inconclusive = small, poorly fitted or top-dose-only effect, or another doubt; inactive = no such curve, though single readings can be large; an effect the other way counts as inactive or inconclusive.

What was measured:
[1] = biological target: Parathyroid hormone/parathyroid hormone-related peptide receptor (Homo sapiens) (UniProt Q03431); assay: qHTS for PTHR1 Agonists: Optimization Screen against the NCGC LOPAC library (AID 1347079);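 also: GloSensor cAMP luminescence in HEK-293 GP2 cells expressing human PTHR1 with IBMX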; also: potency is read from the fitted curve at half-maximal effect
Chain of Parathyroid hormone/parathyroid hormone-related peptide receptor (Homo sapiens) (Q03431 whole entry, looked up): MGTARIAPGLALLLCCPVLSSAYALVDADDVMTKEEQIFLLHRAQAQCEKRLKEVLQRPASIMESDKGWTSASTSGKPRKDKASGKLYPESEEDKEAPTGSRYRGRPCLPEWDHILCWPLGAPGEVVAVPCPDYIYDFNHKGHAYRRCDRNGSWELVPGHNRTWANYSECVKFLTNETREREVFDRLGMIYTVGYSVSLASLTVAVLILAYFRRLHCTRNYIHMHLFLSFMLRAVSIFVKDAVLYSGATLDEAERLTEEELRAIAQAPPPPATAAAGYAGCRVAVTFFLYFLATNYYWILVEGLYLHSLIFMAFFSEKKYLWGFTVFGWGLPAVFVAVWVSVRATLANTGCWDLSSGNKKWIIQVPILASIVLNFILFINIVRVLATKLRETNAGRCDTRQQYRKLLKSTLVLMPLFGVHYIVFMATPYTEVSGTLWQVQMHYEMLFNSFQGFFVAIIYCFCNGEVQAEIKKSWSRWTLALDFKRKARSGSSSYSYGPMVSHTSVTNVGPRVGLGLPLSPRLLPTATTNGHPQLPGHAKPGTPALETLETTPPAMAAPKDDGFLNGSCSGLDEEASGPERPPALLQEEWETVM
Summary of the method: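 Signal increase flags agonism. GP2 cells, derived from HEK-293, express human PTHR1 and a GloSensor cAMP construct.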

[2] = qHTS of pediatric cancer cell lines to identify multiple opportunities for drug repurposing: Primary screen for TC32 cells (AID 1347089); also: nearly all actives have a fitted effect of over 60% in size
Summary of the method: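 TC32 cells, 500-1,000/well in growth medium, compound-treated 48 h at 37 °C; viability from CellTiter-Glo luminescence. Primary screen: MIPE 11-point (0.78 nM–46 µM final), NPC 8-point (0.59 nM–46 µM final); confirmatory at 11-point dilutions.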

[3] = qHTS of pediatric cancer cell lines to identify multiple opportunities for drug repurposing: Primary screen for DAOY cells (AID 1347090); also: series mostly up to about 46 µM; nearly all actives have a fitted effect of over 55% in size
Summary of the method: (§1)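 Eight- or eleven-point concentration series, 48 h treatment at 37 degrees C in growth media; readout CellTiter-Glo luminescence. Potency and efficacy were taken from the concentration-response curves.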

[4] = qHTS of pediatric cancer cell lines to identify multiple opportunities for drug repurposing: Primary screen for SJ-GBM2 cells (AID 1347091)
Summary of the method: as §1

[5] = qHTS of pediatric cancer cell lines to identify multiple opportunities for drug repurposing: Primary screen for A673 cells (AID 1347092); also: nearly all actives have a fitted effect of over 45% in size
Summary of the method: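 A673 cells (500-1,000 cells/well) were treated 48 hours at 37 degrees C with compounds at 11-point (0.78 nM to 46 µM) or 8-point (0.59 nM to 46 µM) dilutions. Viability read by CellTiter-Glo luminescence; concentration-response curves fitted.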

[6] = qHTS of pediatric cancer cell lines to identify multiple opportunities for drug repurposing: Primary screen for SK-N-MC cells (AID 1347093); also: series mostly up to about 46 µM
Summary of the method: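 Metabolically active cells were quantified by ATP-dependent luminescence (CellTiter-Glo, 15 min at room temperature) following 48 h treatment. Cells had been plated at 500-1,000 per well and settled for 5 h beforehand.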

[7] = qHTS of pediatric cancer cell lines to identify multiple opportunities for drug repurposing: Primary screen for BT-37 cells (AID 1347094); also: series mostly up to about 57 µM
Summary of the method: (§2)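 Phenotypic viability qHTS, 48 h compound exposure, CellTiter-Glo luminescence read-out; multi-concentration dosing so that potency and efficacy derive directly from the primary screen's curves.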

[8] = qHTS of pediatric cancer cell lines to identify multiple opportunities for drug repurposing: Primary screen for NB-EBc1 cells (AID 1347095)
Summary of the method: as §2

[9] = qHTS of pediatric cancer cell lines to identify multiple opportunities for drug repurposing: Primary screen for U-2 OS cells (AID 1347096); also: nearly all actives have a fitted effect of over 50% in size
Summary of the method: (§3)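 Cells (500-1,000/well) in growth media were settled 5 h at 37 degrees C, then given compounds for 48 h. Viability was read as CellTiter-Glo luminescence. Primary runs used MIPE at 11 points (0.78 nM-46 µM) and NPC at 8 points (0.59 nM-46 µM); follow-ups used 11 points.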

[10] = qHTS of pediatric cancer cell lines to identify multiple opportunities for drug repurposing: Primary screen for Saos-2 cells (AID 1347097); also: nearly all actives have a fitted effect of over 40% in size
Summary of the method: as §2

[11] = qHTS of pediatric cancer cell lines to identify multiple opportunities for drug repurposing: Primary screen for SK-N-SH cells (AID 1347098);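 also: DMSO served as neutral control and bortezomib at 2.3 µM as positive control; nearly all actives have a fitted effect of over 65% in size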
Summary of the method: (§4)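 Cells (500-1,000/well) rested 5 h, then received compounds for 48 h; metabolically active cells were measured by CellTiter-Glo luminescence. Final concentrations spanned up to 46 µM (MIPE, 11-point) or 0.59 nM-46 µM (NPC, 8-point) in primary screens, 11-point in follow-ups.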

[12] = qHTS of pediatric cancer cell lines to identify multiple opportunities for drug repurposing: Primary screen for NB1643 cells (AID 1347099); also: nearly all actives have a fitted effect of over 50% in size
Summary of the method: as §2

[13] = qHTS of pediatric cancer cell lines to identify multiple opportunities for drug repurposing: Primary screen for LAN-5 cells (AID 1347100)
Summary of the method: as §3

[14] = qHTS of pediatric cancer cell lines to identify multiple opportunities for drug repurposing: Primary screen for BT-12 cells (AID 1347101); also: nearly all actives have a fitted effect of over 25% in size
Summary of the method: as §4

[15] = qHTS of pediatric cancer cell lines to identify multiple opportunities for drug repurposing: Primary screen for Rh18 cells (AID 1347102); also: nearly all actives have a fitted effect of over 65% in size
Summary of the method: as §3

[16] = qHTS of pediatric cancer cell lines to identify multiple opportunities for drug repurposing: Primary screen for OHS-50 cells (AID 1347103); also: nearly all actives have a fitted effect of over 40% in size
Summary of the method: as §4

[17] = qHTS of pediatric cancer cell lines to identify multiple opportunities for drug repurposing: Primary screen for RD cells (AID 1347104); also: nearly all actives have a fitted effect of over 55% in size
Summary of the method: as §2

[18] = qHTS of pediatric cancer cell lines to identify multiple opportunities for drug repurposing: Primary screen for MG 63 (6-TG R) cells (AID 1347105); also: nearly all actives have a fitted effect of over 50% in size
Summary of the method: as §2

Structure (SMILES): CCCCCCCCCCCCCCCCCC(=O)NCC(COP(=O)([O-])OCC[N+](C)(C)C)OCC (stereo unspecified)
- Potency [1]: inactive

Structure (SMILES): Oc1cc(O)cc(/C=C/c2ccc(O)c(O)c2)c1
- Potency [1]: inactive

Structure (SMILES): N=C(N)SCCc1ccc(CCSC(=N)N)cc1
- Potency [1]: inactive

Structure (SMILES): O=C(O)CCCC[C@@H]1CCSS1
- Potency [1]: inactive

Structure (SMILES): CCc1c(C(=O)NCCc2ccc(N3CCCCC3)cc2)[nH]c2ccc(Cl)cc12
- Potency [1]: inactive

Structure (SMILES): O=C1O/C(=C/Br)CCC1c1cccc2ccccc12 (stereo unspecified)
- Potency [1]: inactive

Structure (SMILES): N#C/C(=C\c1ccc(O)c(O)c1)C(=O)c1ccc(O)c(O)c1
- Potency [1]: inactive

Structure (SMILES): C=C[C@H]1CN2CC[C@@H]1C[C@@H]2[C@@H](O)c1ccnc2ccc(OC)cc12
- Potency [1]: inactive

Structure (SMILES): CN1CCc2cc(O)c(O)cc2C(c2ccccc2)C1 (stereo unspecified)
- Potency [1]: inactive

Structure (SMILES): NC(=S)NCCC[C@H](N)C(=O)O
- Potency [1]: inactive

Structure (SMILES): O=C(O)/C=C/C(O)c1ccc(Cl)cc1 (stereo unspecified)
- Potency [1]: inactive

Structure (SMILES): CN(C)c1nc2c(Br)c(Br)c(Br)c(Br)c2[nH]1
- Potency [1]: inactive

Structure (SMILES): CC(C)ON([C@@H](C(=O)NO)C(C)C)S(=O)(=O)c1ccc(-c2ccccc2)cc1
- Potency [1]: inactive

Structure (SMILES): O=C(/C=C/c1ccccc1)NCCO
- Potency [2]: inactive
- Potency [3]: inactive
- Potency [4]: inactive
- Potency [5]: inactive
- Potency [6]: inactive
- Potency [7]: inactive
- Potency [8]: inactive
- Potency [9]: inactive
- Potency [10]: inactive
- Potency [11]: inactive
- Potency [12]: inactive
- Potency [13]: inactive
- Potency [14]: inactive
- Potency [15]: inactive
- Potency [16]: inactive
- Potency [17]: inactive
- Potency [18]: inactive

Structure (SMILES): Cc1ccc(C(=O)O[C@H](C(=O)O)[C@@H](OC(=O)c2ccc(C)cc2)C(=O)O)cc1 (tested in a mixture with another compound)
- Potency [1]: inactive

Structure (SMILES): CCCCCCCCCCCCCCCC(=O)NCC(COP(=O)([O-])OCC[N+](C)(C)C)OCC (stereo unspecified)
- Potency [1]: inactive

Structure (SMILES): N#C/C(=C\c1c[nH]c2ccccc12)C(=O)c1ccc(O)c(O)c1
- Potency [1]: inactive

Structure (SMILES): CCCCCCCCCCCCCCCCCC(=O)O
- Potency [2]: inactive
- Potency [3]: inactive
- Potency [4]: inactive
- Potency [5]: inactive
- Potency [6]: inactive
- Potency [7]: inactive
- Potency [8]: inactive
- Potency [9]: inactive
- Potency [10]: inactive
- Potency [11]: inactive
- Potency [12]: inactive
- Potency [13]: inactive
- Potency [14]: inactive
- Potency [15]: inactive
- Potency [16]: inactive
- Potency [17]: inactive
- Potency [18]: inactive

Structure (SMILES): CN(C)[C@@H]1C(=O)C(C(=O)NCN2CCCC2)=C(O)[C@@]2(O)C(=O)C3=C(O)c4c(O)cccc4[C@@](C)(O)C3C[C@@H]12 (stereo partly specified)
- Potency [2]: inactive
- Potency [3]: inactive
- Potency [4]: inactive
- Potency [5]: inactive
- Potency [6]: inactive
- Potency [7]: inactive
- Potency [8]: inactive
- Potency [9]: inactive
- Potency [10]: inactive
- Potency [11]: inactive
- Potency [12]: inactive
- Potency [13]: inactive
- Potency [14]: inactive
- Potency [15]: inactive
- Potency [16]: inactive
- Potency [17]: inactive
- Potency [18]: inactive

Structure (SMILES): OC[C@H]1O[C@@H](n2cnc3c(Nc4ccccc4)ncnc32)[C@H](O)[C@@H]1O
- Potency [1]: inactive

Structure (SMILES): CN(C)CCC(c1ccc(Cl)cc1)c1ccccn1 (stereo unspecified)
- Potency [1]: inactive

Structure (SMILES): CN1CCC[C@H]1c1cccnc1
- Potency [1]: inactive

Structure (SMILES): CCCCC/C=C\CC(O)/C=C/c1cccc(CC(O)CCCCO)n1 (stereo unspecified)
- Potency [1]: inactive

Structure (SMILES): CCCCCCCCc1ccc(-c2ccc(C(=O)O)cc2)cc1
- Potency [1]: inactive

Structure (SMILES): Ic1ccc(N2CCN(Cc3c[nH]c4ncccc34)CC2)cc1
- Potency [1]: inactive

Structure (SMILES): C[C@@H](NC(=O)/C(C#N)=C/c1ccc(O)c(O)c1)c1ccccc1
- Potency [1]: inactive

Structure (SMILES): NCCCCC(=O)O
- Potency [1]: inactive

Structure (SMILES): NO
- Potency [1]: inactive

Structure (SMILES): Cc1nc2sccn2c(=O)c1CCN1CCC(=C(c2ccccc2)c2ccc(F)cc2)CC1
- Potency [1]: inactive

Structure (SMILES): O=C(O)CC1CC(c2ccccc2)=NO1 (stereo unspecified)
- Potency [1]: 10.6 µM (active)

Structure (SMILES): c1ccc(-c2ccccn2)nc1
- Potency [1]: inactive

Structure (SMILES): CCCC1(C)C(C#N)(C#N)C1(C#N)C#N
- Potency [1]: inactive

Structure (SMILES): CNCC[C@H](Oc1ccc(C(F)(F)F)cc1)c1ccccc1
- Potency [1]: inactive

Structure (SMILES): C=C[C@@H]1CN2CC[C@@H]1C[C@H]2[C@H](O)c1ccnc2ccc(OC)cc12
- Potency [1]: inactive

Structure (SMILES): Cc1ccccc1CNc1ncnc2c1ncn2C1OC(CO)C(O)C1O (stereo unspecified)
- Potency [1]: inactive

Structure (SMILES): CCCn1c(=O)c2[nH]c(-c3ccc(OCC(=O)NCCN)cc3)nc2n(CCC)c1=O
- Potency [1]: inactive

Structure (SMILES): O=C(O)[C@@H]1C[C@H](C(=O)O)N1
- Potency [1]: inactive

Structure (SMILES): O=C(O)/C=C\C(=O)O
- Potency [2]: inactive
- Potency [3]: inactive
- Potency [4]: inactive
- Potency [5]: inactive
- Potency [6]: inactive
- Potency [7]: inactive
- Potency [8]: inactive
- Potency [9]: inactive
- Potency [10]: inactive
- Potency [11]: inactive
- Potency [12]: inactive
- Potency [13]: inactive
- Potency [14]: inactive
- Potency [15]: inactive
- Potency [16]: inactive
- Potency [17]: inactive
- Potency [18]: inactive

Structure (SMILES): O=C(OCc1ccccc1)c1ccccc1
- Potency [2]: inactive
- Potency [3]: inactive
- Potency [4]: inactive
- Potency [5]: inactive
- Potency [6]: inactive
- Potency [7]: inactive
- Potency [8]: inactive
- Potency [9]: inactive
- Potency [10]: inactive
- Potency [11]: inactive
- Potency [13]: inactive
- Potency [14]: inactive
- Potency [15]: inactive
- Potency [16]: inactive
- Potency [17]: inactive
- Potency [18]: inactive

Structure (SMILES): CCCCCCCCCCCC(=O)[O][Sn]([CH2]CCC)([CH2]CCC)[O]C(=O)CCCCCCCCCCC
- Potency [2]: inactive
- Potency [3]: inactive
- Potency [4]: inactive
- Potency [5]: inactive
- Potency [6]: inactive
- Potency [7]: inactive
- Potency [8]: inactive
- Potency [9]: inactive
- Potency [10]: inactive
- Potency [11]: inactive
- Potency [12]: inactive
- Potency [13]: inactive
- Potency [14]: inactive
- Potency [15]: inactive
- Potency [16]: inactive
- Potency [17]: inactive
- Potency [18]: inactive

Structure (SMILES): CC(C)(C)c1nnc(NS(=O)(=O)c2ccc(N)cc2)s1
- Potency [2]: inactive
- Potency [3]: inactive
- Potency [4]: inactive
- Potency [5]: inactive
- Potency [6]: inactive
- Potency [7]: inactive
- Potency [8]: inactive
- Potency [9]: inactive
- Potency [11]: inactive
- Potency [13]: inactive
- Potency [14]: inactive
- Potency [15]: inactive
- Potency [16]: inactive
- Potency [17]: inactive
- Potency [18]: inactive

Structure (SMILES): O=C(O)Cc1ccc(-c2ccccc2)cc1
- Potency [2]: inactive
- Potency [3]: inactive
- Potency [4]: inactive
- Potency [5]: inactive
- Potency [6]: inactive
- Potency [7]: inactive
- Potency [8]: inactive
- Potency [9]: inactive
- Potency [10]: inactive
- Potency [11]: inactive
- Potency [13]: inactive
- Potency [14]: inactive
- Potency [15]: inactive
- Potency [16]: inactive
- Potency [17]: inactive
- Potency [18]: inactive
